Consider 20 compounds from PMC4552634, “A New Set of Chemical Starting Points with Plasmodium falciparum Transmission-Blocking Potential for Antimalarial Drug Discovery” (PLoS ONE, 2015).

Screen size: about 13,000 compounds; about 3,200 (25%) showed an effect of 50% or more. Some of the results follow.

The test system of this test is P. falciparum stage V gametocytes. Details: BacTiter-Glo ATP luminescence viability of purified stage V gametocytes in 384-well plates, per cent inhibition versus DMSO. Conditions: 48 h, 5 µM; inhibitor.
As for `COc1ccc2nc(C)cc(NN=Cc3ccc([N+](=O)[O-])o3)c2c1` [TCMDC-142036], the % Inhibition (as a rule, the relative decrease from the control value, in per cent) stood at 11.78%. To `CCC(C)NC(=O)Nc1ccc(-c2cccc(-c3nc4ccccc4[nH]3)c2)cc1` (centres unmarked) [TCMDC-133241] belongs 3.681%; to `CN(C)c1ccc(CN2CCCC(CNC(=O)c3ccc(-c4cccc(C(F)(F)F)c4)s3)C2)cc1` (centres unmarked) [TCMDC-134324], 98.4%. Turning to `Cc1ccc(O)cc1Nc1ccnc2cc(-c3ccccn3)ccc12` [TCMDC-138201], the “% Inhibition” value came to 17.09%. To `Cc1cnn(-c2cccc(C(=O)NC3CCC(CCN4CCc5ccc(C#N)cc5CC4)CC3)c2)c1` (centres unmarked) [TCMDC-139818] belongs -20.34%; to `O=C(N[C@H]1CCCC[C@H]1C(=O)O)c1ccccc1` [TCMDC-124293], -3.601%.

On to `Cc1ccccc1C1CCN(C2CCC(NC(=O)/C=C/c3cccc(F)c3)CC2)CC1` (stereo not drawn) [TCMDC-133505], for which the “% Inhibition” value is -47.31%. To `CCc1ccc(-c2nc3cc(NC(=O)c4cc([N+](=O)[O-])cc([N+](=O)[O-])c4)ccc3o2)cc1` [TCMDC-124220] belongs -7.299%; to `COc1ccc(C(=O)Nc2ccc(Cl)cc2C(=O)Nc2ccncc2)cc1` [TCMDC-123739], 84.9%. To `COc1ccc(C2CCN(C#N)C2)cc1OC1CCCC1` (centres unmarked) [TCMDC-131880] belongs 32.2%; to `O=C(NC1CCCCN(Cc2ccccc2O)C1)c1cccc(Cl)c1` (stereo not drawn) [TCMDC-141745], 70.72%. To `COc1cccc(CNC(=O)c2ccnc(-c3ccc(CNCCOc4ccccc4)cc3)c2)c1` [TCMDC-134501] belongs 1.442%; to `CCOC(=O)NC1=NC(C)(C)N(OCCCOc2cc(Cl)c(Cl)cc2Cl)C(NC(=O)OCC)=N1` [TCMDC-131743], 1.787%. As for `O=C(Nc1ccc2c(c1)CCN2C1CCN(Cc2cccc(C(F)(F)F)c2)C1)c1ccco1` (stereo not drawn) [TCMDC-135065], the “% Inhibition” value was determined as -42.49%.

With `O=C(/C=C/C=C/c1ccc(Cl)c(Cl)c1)NCCCCCN1CCCC2CCCCC21` (centres unmarked) [TCMDC-139469], the “% Inhibition” value was 92.39%. To `Brc1ccsc1-c1nc(NC2CCN(Cc3ccccc3)CC2)no1` [TCMDC-134188] belongs 10.75%. To `Cc1cccc2[nH]c(-c3cccc(-c4cccc(NC(=O)Nc5ccc(Cl)c(Cl)c5)c4)c3)nc12` [TCMDC-133277] belongs -37.89%. With `CN1CCN(C(C(=O)NCc2cc(Cl)cc(Cl)c2)c2ccc(NC(=O)Nc3ccccc3)cc2)CC1` (centres unmarked) [TCMDC-135287], the “% Inhibition” value is 18.98%. `C#CCCOc1ccc2ccccc2c1CNCCCCCCNCc1c(OCCC#C)ccc2ccccc12` [TCMDC-137832]: the “% Inhibition” value is reported as 106.3%. Under `O=C(NCc1cccc(C(F)(F)F)c1)c1ccc(-c2nc3cc(F)c(F)cc3[nH]2)cc1` [TCMDC-140461] stands 13.57%.
